Holding throughout (design): scale not given: direction of the effect not stated beside the values
Experiment [1] addresses Protein translocase subunit SecA (Escherichia coli (strain K12)) (UniProt P10408). Put plainly: Assay to Identify E. coli SecA ATPase Inhibitors. As to conditions: 30 µM. The format is functional.
In experiment [2] the target is T1, Ubiquitin-activating enzyme e1, putative (Leishmania donovani (strain BPK282A1)) (UniProt E9BSI1).
T1 sequence (whole entry): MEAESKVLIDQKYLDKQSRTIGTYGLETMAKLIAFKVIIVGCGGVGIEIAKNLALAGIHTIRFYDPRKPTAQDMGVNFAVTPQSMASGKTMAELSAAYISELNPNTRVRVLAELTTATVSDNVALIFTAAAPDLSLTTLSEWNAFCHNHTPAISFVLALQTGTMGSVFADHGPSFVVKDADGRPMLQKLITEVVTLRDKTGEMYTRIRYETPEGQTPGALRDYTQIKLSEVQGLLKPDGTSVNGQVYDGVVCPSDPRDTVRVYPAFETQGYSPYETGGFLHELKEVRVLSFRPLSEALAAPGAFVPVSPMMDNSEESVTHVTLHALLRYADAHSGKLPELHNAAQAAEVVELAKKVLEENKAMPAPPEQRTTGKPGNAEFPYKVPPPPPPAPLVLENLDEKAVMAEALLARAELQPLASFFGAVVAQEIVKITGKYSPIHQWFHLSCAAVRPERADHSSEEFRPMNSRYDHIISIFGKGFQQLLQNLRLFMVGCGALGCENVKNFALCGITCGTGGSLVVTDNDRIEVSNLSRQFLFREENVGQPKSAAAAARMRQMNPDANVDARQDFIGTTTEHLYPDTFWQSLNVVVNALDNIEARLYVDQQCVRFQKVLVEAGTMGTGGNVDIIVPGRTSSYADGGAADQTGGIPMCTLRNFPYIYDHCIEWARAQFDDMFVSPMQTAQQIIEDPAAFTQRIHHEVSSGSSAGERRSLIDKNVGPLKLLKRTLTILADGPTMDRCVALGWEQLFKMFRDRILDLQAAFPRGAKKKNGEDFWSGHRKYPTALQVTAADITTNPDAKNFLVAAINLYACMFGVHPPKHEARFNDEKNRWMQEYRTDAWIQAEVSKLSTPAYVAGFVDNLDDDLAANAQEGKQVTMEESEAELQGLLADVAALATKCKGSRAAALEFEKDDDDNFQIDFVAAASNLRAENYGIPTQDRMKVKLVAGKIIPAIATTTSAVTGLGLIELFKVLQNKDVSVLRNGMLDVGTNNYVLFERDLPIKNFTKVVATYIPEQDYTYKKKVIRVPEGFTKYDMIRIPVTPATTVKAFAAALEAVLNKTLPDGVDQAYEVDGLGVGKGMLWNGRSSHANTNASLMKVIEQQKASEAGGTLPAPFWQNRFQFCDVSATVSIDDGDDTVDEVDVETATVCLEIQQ
Briefly: Leishmania donovani Ubiquitin Activating Enzyme (LdE1). The format is functional. As to conditions: 30 µM.

In experiment [3] the target is AMP-activated protein kinase, AMPK (Homo sapiens) (UniProt P54646+O43741+P54619+Q9UGJ0+Q9Y478+Q13131+Q9UGI9). Briefly: AMP-dependent Kinase enzyme assay. An in vitro enzyme assay that detects ADP turnover that is directly proportional to AMPK activity. This uses naive AMPK that is activated during the assay with MK-8722. The settings on record: 30 µM. The class given is functional.

Experiment [4] has as its target Sialic acid-binding Ig-like lectin 9 (Homo sapiens) (UniProt Q9Y336). Briefly: Hs-Siglec9 ALPHAscreen SOP 20170721. The settings on record: 10 µM. Background: In Alpha technology, singlet oxygen from a donor bead excites a nearby acceptor bead.
In experiment [5] the test system is Trypanosoma cruzi. Briefly: Trypanosoma cruzi phosphomannomutase and mannose-1-phosphate guanylyltransferase assay. The class given is functional. The settings on record: 10 µM.
Experiment [6] concerns the target T2, Arginase-2, mitochondrial (Homo sapiens) (UniProt P78540).
T2 sequence (whole entry): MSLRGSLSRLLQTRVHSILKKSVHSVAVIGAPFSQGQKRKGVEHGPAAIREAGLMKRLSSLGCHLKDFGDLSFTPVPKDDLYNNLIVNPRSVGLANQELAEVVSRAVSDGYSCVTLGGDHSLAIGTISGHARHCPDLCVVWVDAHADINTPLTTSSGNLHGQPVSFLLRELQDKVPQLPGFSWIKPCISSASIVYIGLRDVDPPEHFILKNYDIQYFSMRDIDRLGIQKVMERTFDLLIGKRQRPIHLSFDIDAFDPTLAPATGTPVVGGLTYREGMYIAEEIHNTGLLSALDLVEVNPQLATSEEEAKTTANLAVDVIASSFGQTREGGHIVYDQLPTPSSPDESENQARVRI
Briefly: in vitro enzyme assay to detect the production of urea directly proportional to the activity of Arginase II. Also: in the data most compounds retested in dose-response had high values. As to conditions: 33.3 µM. The format is functional.

The target in experiment [7] is T3, Proteasome subunit beta (Trypanosoma cruzi) (UniProt O96673).
T3 sequence (whole entry): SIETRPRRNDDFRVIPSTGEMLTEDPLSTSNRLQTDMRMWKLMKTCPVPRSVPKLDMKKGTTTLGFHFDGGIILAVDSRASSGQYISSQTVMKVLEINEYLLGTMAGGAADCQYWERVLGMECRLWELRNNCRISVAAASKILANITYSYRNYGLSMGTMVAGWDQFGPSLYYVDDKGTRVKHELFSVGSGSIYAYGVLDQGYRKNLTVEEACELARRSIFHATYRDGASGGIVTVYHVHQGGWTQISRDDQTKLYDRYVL
Briefly: Trypanosoma cruzi proteasome chymotrypsin-like activity (TcProtChymo) assay. Also: in the data most compounds retested in dose-response had high values. The settings on record: 9.37 µM. The class given is functional.

For experiment [8], the species on record is Homo sapiens. Put plainly: To identify inhibition of the IFN signalling (Jak-Stat) pathway via expression of an eGFP reporter gene under the control of an IFN-stimulated response element (ISRE) containing MxA promoter. The format is functional. The settings on record: 30 µM. In general terms: Reporter assays use an easily measured gene product as a stand-in for the process of interest.

Experiment [9] deals with T4, Tyrosyl-tRNA synthetase, putative (Trypanosoma cruzi (strain CL Brener)) (UniProt Q4DSP6).
T4 sequence (whole entry): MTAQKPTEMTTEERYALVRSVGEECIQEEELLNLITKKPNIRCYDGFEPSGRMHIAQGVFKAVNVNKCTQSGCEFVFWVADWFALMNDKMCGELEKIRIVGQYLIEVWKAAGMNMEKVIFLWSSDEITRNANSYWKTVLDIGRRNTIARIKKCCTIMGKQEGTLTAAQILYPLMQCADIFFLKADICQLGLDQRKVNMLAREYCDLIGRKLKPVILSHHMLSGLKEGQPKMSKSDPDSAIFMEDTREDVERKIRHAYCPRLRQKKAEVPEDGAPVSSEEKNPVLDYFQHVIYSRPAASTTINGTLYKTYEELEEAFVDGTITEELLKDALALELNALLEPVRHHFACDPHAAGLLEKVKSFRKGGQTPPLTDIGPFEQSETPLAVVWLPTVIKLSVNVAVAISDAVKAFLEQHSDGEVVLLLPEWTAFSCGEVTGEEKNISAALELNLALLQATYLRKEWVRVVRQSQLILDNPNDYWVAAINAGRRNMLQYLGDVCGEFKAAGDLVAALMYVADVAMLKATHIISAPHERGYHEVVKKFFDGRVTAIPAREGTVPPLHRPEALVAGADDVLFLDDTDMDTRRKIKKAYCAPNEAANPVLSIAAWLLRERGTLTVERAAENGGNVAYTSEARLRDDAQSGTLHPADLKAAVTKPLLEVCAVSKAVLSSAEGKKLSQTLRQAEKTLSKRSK
Put plainly: Trypanosoma cruzi tyrosyl tRNA synthetase (TcYRS) _High Tyrosine SOP. Also: in the data most compounds retested in dose-response had high values. The format is functional. As to conditions: 30 µM.

Experiment [10] concerns the target T4, Tyrosyl-tRNA synthetase, putative (Trypanosoma cruzi (strain CL Brener)). Briefly: Trypanosoma cruzi tyrosyl tRNA synthetase (TcYRS) SOP. The class given is functional. As to conditions: 30 µM.
The target in experiment [11] is Chromo domain-containing protein 1 (Saccharomyces cerevisiae (strain ATCC 204508 / S288c) (Baker's yeast)) (UniProt P32657). Briefly: ScCHD-1 Enzyme Inhibition Assay. Also: in the data most compounds retested in dose-response had high values. As to conditions: 30 µM. The class given is functional.

For some of these results: Results with a measured potency or affinity are listed apart.

Here are results for eleven molecules from ChEMBL document CHEMBL3988442, “University of Dundee, Small-Polar-MMV Screening Library” (2021).

Chain of Sialic acid-binding Ig-like lectin 9 (Homo sapiens) (Q9Y336 whole entry): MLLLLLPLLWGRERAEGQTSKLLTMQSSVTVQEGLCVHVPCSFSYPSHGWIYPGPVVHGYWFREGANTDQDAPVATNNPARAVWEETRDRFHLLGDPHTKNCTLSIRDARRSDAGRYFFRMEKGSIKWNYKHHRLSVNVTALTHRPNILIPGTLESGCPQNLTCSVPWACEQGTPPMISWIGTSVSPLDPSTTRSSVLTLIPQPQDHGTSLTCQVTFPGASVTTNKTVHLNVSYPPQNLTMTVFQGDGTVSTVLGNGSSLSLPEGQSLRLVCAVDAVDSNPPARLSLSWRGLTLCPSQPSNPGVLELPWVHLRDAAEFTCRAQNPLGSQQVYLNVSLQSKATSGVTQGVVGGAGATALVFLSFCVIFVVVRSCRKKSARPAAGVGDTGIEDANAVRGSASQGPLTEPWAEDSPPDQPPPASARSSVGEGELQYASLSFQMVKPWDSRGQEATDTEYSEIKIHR
Chain of Chromo domain-containing protein 1 (Saccharomyces cerevisiae (strain ATCC 204508 / S288c) (Baker's yeast)) (P32657 whole entry, the tested form may be a part): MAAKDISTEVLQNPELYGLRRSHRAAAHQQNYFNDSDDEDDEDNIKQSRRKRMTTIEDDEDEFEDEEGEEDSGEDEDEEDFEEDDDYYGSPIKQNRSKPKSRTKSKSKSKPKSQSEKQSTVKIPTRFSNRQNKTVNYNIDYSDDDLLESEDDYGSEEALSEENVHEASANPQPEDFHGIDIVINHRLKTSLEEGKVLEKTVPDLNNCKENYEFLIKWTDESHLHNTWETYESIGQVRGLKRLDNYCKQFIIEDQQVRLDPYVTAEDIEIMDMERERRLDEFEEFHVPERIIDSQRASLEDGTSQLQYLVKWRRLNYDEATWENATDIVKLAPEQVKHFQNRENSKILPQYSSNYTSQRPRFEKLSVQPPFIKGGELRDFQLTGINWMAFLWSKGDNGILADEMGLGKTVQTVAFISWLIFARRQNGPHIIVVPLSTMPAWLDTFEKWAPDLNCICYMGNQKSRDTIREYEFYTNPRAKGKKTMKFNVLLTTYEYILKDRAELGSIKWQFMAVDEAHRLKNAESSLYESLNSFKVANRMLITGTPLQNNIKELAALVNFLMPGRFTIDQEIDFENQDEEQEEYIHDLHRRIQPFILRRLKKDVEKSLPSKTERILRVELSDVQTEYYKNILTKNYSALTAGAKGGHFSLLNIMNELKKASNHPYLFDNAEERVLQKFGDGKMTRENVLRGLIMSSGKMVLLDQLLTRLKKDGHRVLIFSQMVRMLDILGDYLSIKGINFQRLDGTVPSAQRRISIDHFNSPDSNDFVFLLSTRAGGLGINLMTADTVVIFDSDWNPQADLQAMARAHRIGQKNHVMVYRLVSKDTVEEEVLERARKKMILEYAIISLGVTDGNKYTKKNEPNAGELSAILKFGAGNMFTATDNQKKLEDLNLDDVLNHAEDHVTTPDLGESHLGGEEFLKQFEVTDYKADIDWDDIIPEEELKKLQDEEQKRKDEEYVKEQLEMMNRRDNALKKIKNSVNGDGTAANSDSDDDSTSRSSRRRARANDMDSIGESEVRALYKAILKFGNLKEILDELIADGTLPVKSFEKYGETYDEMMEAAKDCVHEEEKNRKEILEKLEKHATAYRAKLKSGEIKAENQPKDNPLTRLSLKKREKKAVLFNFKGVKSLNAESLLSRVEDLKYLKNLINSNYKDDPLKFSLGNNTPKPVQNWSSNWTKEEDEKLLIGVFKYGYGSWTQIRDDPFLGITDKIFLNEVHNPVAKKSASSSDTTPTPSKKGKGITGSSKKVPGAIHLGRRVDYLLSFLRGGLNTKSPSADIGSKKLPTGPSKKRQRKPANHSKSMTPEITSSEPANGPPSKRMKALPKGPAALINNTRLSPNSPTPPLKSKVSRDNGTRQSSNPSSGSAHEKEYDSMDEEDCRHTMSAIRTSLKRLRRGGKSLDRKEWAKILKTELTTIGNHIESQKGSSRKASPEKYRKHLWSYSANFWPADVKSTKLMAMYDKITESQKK
Chain of Protein translocase subunit SecA (Escherichia coli (strain K12)) (P10408 whole entry): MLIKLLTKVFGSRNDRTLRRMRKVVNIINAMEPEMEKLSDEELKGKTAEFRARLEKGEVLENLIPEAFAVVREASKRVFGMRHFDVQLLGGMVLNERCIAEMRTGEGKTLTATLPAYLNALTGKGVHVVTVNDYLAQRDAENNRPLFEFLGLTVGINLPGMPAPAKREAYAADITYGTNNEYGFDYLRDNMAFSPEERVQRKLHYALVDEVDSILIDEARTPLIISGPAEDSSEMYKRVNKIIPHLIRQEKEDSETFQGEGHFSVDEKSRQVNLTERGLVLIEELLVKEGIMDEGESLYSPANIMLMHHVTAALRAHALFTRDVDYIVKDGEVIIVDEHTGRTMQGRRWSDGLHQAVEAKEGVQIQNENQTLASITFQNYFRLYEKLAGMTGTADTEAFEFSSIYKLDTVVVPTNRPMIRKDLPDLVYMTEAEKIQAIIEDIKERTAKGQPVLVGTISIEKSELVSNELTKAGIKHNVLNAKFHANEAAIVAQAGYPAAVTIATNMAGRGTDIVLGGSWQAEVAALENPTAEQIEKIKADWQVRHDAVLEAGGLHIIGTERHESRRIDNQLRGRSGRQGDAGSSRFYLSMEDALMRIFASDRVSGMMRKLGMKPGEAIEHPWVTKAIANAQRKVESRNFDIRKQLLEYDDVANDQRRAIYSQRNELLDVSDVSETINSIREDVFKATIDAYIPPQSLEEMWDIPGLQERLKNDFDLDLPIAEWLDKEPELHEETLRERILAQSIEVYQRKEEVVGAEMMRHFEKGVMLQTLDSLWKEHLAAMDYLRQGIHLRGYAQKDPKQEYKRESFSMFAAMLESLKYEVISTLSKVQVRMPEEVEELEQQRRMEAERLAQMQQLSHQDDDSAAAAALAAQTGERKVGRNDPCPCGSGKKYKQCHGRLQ

As to `CC1CCc2nc(O)c(C(=O)NCc3cccc(F)c3)cc2C1` (stereo unspecified), the Percent Effect in [1] was -3.85%; in experiment [2] it was -12%; in experiment [3] it was 11.6%; in [4], 0.168%; in experiment [5], -3.54%; in [6], -5.46%. Besides, the Percent Effect in experiment [7] is 4.99%; in experiment [8], 9.92%; in experiment [9], -1.06%; in [10] it was 0%; in experiment [11], -2.98%.
With `CNS(=O)(=O)Cc1ccc(CNC(=O)c2ccc(C)[nH]c2=O)cc1`, the Percent Effect in experiment [1] is -4.48%; in experiment [2] it was 28.6%; in experiment [3], -2.88%; in experiment [4], 7.58%; in [5] it was 6.37%; in experiment [6], -1.07%. In addition, the Percent Effect in [7] was 5.91%; in [8], -2.15%; in [9] it was 10.7%; in [10], 26.8%; in experiment [11] it was -6.56%.
For the molecule `CCOC(=O)c1sc2ccsc2c1CNC(=O)CC`, the Percent Effect in experiment [1] was -4.75%; in experiment [2] it was 16.2%; in [3], -8.58%; in experiment [4], 18.5%; in experiment [5], 7.15%; in experiment [6], -0.185%. Besides, the Percent Effect in experiment [7] amounted to 1.44%; in [8] it was 19%; in [9], 4.95%; in experiment [10], 13.4%; in experiment [11], 38.4%.
Regarding `Cn1cnc2c(N3CCCC3)nc(C3CCNCC3)cc21`, the Percent Effect in experiment [1] is -0.224%; in experiment [2], 13.3%; in experiment [3], -2.65%; in experiment [4], 0.534%; in experiment [5] it was 0.965%; in experiment [6], -48.6%. Also, the Percent Effect is 9.23% in [7]; 1.97% in experiment [8]; 3.12% in [9]; 20% in experiment [10]; -8.26% in experiment [11].
Consider `CCN1CCN(c2ccc(F)cc2C(C)NCc2noc(C)n2)CC1` (stereo unspecified), for which the Percent Effect in [1] was -1.18%; in [2], -8.11%; in experiment [3] it was -2.95%; in experiment [4], -6.13%; in [5], -1.27%; in [6] it was 1.74%. The Percent Effect is 2.83% in experiment [7]; -7.51% in experiment [8]; 1.07% in [9]; 1.24% in experiment [10]; -0.843% in experiment [11].
As to `Cc1ccc(-c2nc(CN3CCc4nn(C)c(=O)cc4C3)no2)cc1`, the Percent Effect in experiment [1] was -1.55%; in experiment [2] it was -24.3%; in experiment [3] it was 7.36%; in experiment [4], -4.73%; in experiment [5], 5.75%; in experiment [6], 2.81%. The Percent Effect in experiment [7] was -12.8%; in experiment [8] it was 2.86%; in [9] it was -0.493%; in [10], -1.24%; in [11] it was -4.17%.
In the case of `Cc1cnn(CC2CN(CCc3ccncc3)CCO2)c1` (stereo unspecified), the Percent Effect is -4.16% in experiment [1]; 5.48% in experiment [2]; 0.214% in experiment [3]; -1.34% in experiment [4]; -0.783% in experiment [5]; 3.18% in experiment [6]. The Percent Effect in experiment [7] was 4.08%; in experiment [8] it was -14.5%; in experiment [9], 3.23%; in experiment [10], 5%; in experiment [11] it was -0.563%.
As for `CC(=O)c1cc(CC(=O)NCc2ccc(F)cc2)cs1`, the Percent Effect in [1] is -2.72%; in experiment [2], 0%; in experiment [3] it was 1.92%; in experiment [4], 3.19%; in experiment [5], 1.93%; in experiment [6], -1.43%. The Percent Effect is 1.72% in experiment [7]; -0.802% in experiment [8]; 4.76% in experiment [9]; 9.76% in experiment [10]; -0.261% in experiment [11].
For the molecule `CCC1=N[C@@]2(CC[C@@H]3CN(S(=O)(=O)CC(C)C)C[C@@H]32)C(=O)N1C`, the Percent Effect in [1] is -0.279%; in experiment [2], 10.4%; in experiment [3], 4.02%; in experiment [4], 2.43%; in [5], -3.25%; in experiment [6] it was 7.1%. Besides, the Percent Effect in [7] was 13.2%; in experiment [8], -9.27%; in [9], 5.29%; in experiment [10], 16.7%; in experiment [11] it was -9.12%.
For the molecule `Cc1cc(NC(=O)CN2CCN(c3nccs3)C(C)C2)n(C)n1` (stereo unspecified), the Percent Effect is -1.17% in experiment [1]; -2.7% in experiment [2]; -3.28% in experiment [3]; 12% in [4]; 0.279% in [5]; 0.924% in [6]. The Percent Effect in [7] is 4.49%; in experiment [8], -4.36%; in experiment [9] it was 1.98%; in experiment [10], 3.66%; in experiment [11], 10.5%.
In the case of `CC1=N[C@@]2(CC[C@@H]3CN(S(=O)(=O)CC(C)C)C[C@@H]32)C(=O)N1CC(C)C`, the Percent Effect in [1] was -5.41%; in experiment [2], 5.41%; in experiment [3], 5.56%; in [4] it was -6.18%; in [5], -2.64%; in experiment [6], 2.23%. The Percent Effect in experiment [7] is 23.8%; in [8], -9.78%; in experiment [9] it was 3.24%; in experiment [10] it was 10.3%; in experiment [11] it was -0.878%.
